In all, about 390,000 compounds went through this assay and about 4,000 (1%) were called active. Inconclusive results (about 7%) are left out. The sample as a whole holds a higher share of actives than the screen did. Unmarked numbers belong to inactive results. Calls come from the whole dose curve; as a rule, active = well fitted inhibition curve with a large enough effect; inconclusive = small, poorly fitted or top-dose-only effect, or another doubt; inactive = no such curve, though single readings can be large or run the other way.
Biological target: DNA polymerase iota (Homo sapiens) (UniProt Q9UNA4)
Sequence (Q9UNA4 whole entry, looked up): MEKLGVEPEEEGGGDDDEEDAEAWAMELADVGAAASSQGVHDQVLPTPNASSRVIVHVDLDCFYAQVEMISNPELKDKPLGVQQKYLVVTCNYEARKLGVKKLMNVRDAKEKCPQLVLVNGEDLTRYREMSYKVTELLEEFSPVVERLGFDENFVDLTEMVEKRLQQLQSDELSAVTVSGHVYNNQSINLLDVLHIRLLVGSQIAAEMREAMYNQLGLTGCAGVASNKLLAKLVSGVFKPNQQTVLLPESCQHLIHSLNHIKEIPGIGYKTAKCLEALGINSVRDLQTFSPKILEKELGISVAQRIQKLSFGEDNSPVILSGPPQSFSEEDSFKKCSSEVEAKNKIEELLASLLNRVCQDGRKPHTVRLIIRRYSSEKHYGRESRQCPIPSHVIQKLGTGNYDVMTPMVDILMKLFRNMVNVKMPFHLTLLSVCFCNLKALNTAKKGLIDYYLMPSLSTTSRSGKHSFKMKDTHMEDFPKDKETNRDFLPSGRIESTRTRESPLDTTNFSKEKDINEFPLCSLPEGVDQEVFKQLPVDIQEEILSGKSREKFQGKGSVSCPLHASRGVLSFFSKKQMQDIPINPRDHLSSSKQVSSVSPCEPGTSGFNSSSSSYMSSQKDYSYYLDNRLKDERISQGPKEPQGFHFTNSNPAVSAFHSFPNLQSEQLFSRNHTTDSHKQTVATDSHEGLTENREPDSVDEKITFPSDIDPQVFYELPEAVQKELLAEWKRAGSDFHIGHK
Experiment: qHTS for Inhibitors of Polymerase Iota
Settings: Pol iota fluorescent replication assay, 10 min; series mostly up to 115 µM; activity, negative = inhibition: at the top concentration
In short: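 Fluorescent replication assay read twice, at 0 min and 10 min after adding 50 nM (final) substrate. Enzyme (10 nM) and compounds were first incubated 15 min at room temperature; enzyme-free buffer wells were negative controls.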
Potency is the fitted concentration of half-maximal effect.

SMILES | activity, negative = inhibition | Potency
COc1ccc(NC(=O)Nc2cccc(-c3noc(C)n3)c2)cc1 | 3.68% | 
CN(C(=N)N)c1ccc(/C=C2\C=Cc3ccccc32)cc1 | 4.23% | 
C=CCNC(=O)CSc1nc2scc(-c3ccco3)c2c(=O)n1CC=C |  | 44.7 µM (active)
O=C1/C(=C/c2coc3ccc(O)cc3c2=O)SC(=S)N1c1ccccc1 | -10.5% | 
Nc1ccc(/C=C/c2ccnc3ccccc23)c([N+](=O)[O-])c1 | 28.7% | 
CCOC(=O)CNC(=O)c1cc2c(=O)n3cccc(C)c3nc2s1 | 5.79% | 
O=C(NCCc1ccccn1)c1ccc(COc2ccccc2)o1 | 11.1% | 
COc1cccc2c1cc1c(=O)n(CC(=O)N3CCN(c4ccccc4)CC3)nc(C)n12 | -0.0822% | 
CCc1nc2cccnc2n1-c1ccc(C(=O)O)cc1 |  | 25.1 µM (active)
CC1CCCN(C(=O)c2cc(-c3ccco3)nc3ccccc23)C1 (stereo not given) |  | 28.2 µM (active)
C1=C(N2CCOCC2)/C(=C/c2nc3ccccc3[nH]2)CC1 |  | 14.1 µM (active)
O=C(Nc1ccc([N+](=O)[O-])cc1)c1cnn2c1NC(=C1CC1)C=C2C(F)F | 8.29% | 
CCOC(=O)c1c(C)[nH]c(C)c1S(=O)(=O)N1CCC(C(=O)Nc2ccc(C)c(Cl)c2)CC1 | 10.4% | 
CC1(C)CC(=O)c2cc(C(=O)NCc3ccccc3)c(=O)[nH]c2C1 | -3.14% | 
O=C(Nc1cccc(F)c1)c1cc(-c2ccco2)nc2ccccc12 |  | 50.1 µM (active)
Cc1ccc(-n2c(=O)c3cccnc3n2CC(=O)NCc2ccc(F)cc2)cc1C | 22.8% | 
Cc1ccccc1Nc1nn2c(=O)c3ccc(C(=O)NCCc4ccc(Cl)cc4)cc3nc2s1 | 13.4% | 
CC(=O)c1ccc(S(=O)(=O)N2CCN(c3nc4c(C)c(C)ccc4cc3C#N)CC2)cc1 | -12.5% | 
ClC/C=C/C[n+]1ccccc1Cl | -0.0585% | 
Cc1ccccc1C(=O)NCc1nc(-c2ccc(Cl)cc2)no1 | 2.79% | 
C/C=C/NNC(=O)Cc1ccc(OC)cc1 | 11.8% | 
Cc1cccc(NC(=O)CSc2nnc(CNC(=O)c3cccc(C)c3)n2-c2ccccc2)c1 | -1.81% | 
CC1C(=O)Nc2ccc(S(=O)(=O)N3CCN(c4ccccc4F)CC3)cc2NC1=O (stereo not given) | 32% | 
CCCn1c2ccccc2c2cnn(CC(=O)N3CCCC(C(=O)OCC)C3)c(=O)c21 (stereo not given) | 2.71% | 
COC(=O)c1ccc2c(c1)N(CC(=O)Nc1ccc(C)c(C)c1)C(=O)c1ccccc1S2 | 9.94% | 

SMILES | activity, negative = inhibition | Potency
CCc1nc2cccnc2n1-c1ccc(CC(=O)Nc2c(C)cccc2C)cc1 | 7.57% | 
COc1ccc(CCNC(=O)c2ccc3c(c2)nc(C)n3-c2ccc(Br)cc2)cc1OC | -17% | 
Cc1nn2c(=O)cc(COC(=O)CNC(=O)c3ccc(F)cc3)nc2s1 | -5.5% | 
Oc1ccccc1-c1nc2ccc(Cl)cn2c1Nc1ccc2c(c1)OCCO2 | 15.2% | 
S=c1[nH]c(=S)c2n[nH]nc2[nH]1 | 21.1% | 
Cc1cccn2c(=O)c(/C=C(\C#N)S(=O)(=O)c3ccc(Cl)cc3)c(N3CCC(C(N)=O)CC3)nc12 | -8.99% | 
CCOC(=O)c1cccc(NC(=O)c2cc(S(=O)(=O)N3CCCC(C)C3)cn2C)c1 (stereo not given) | 3.29% | 
CCOC(=O)N1CCC(c2cc(=O)n(-c3ccccc3)[nH]2)CC1 |  | 1.41 µM (active)
COc1cccc(CNC(=O)c2ccc3c(c2)sc2nc(-c4cccc(OC)c4)cn23)c1 | 1.33% | 
OC(CBr)C[n+]1cccc2cc(Br)ccc21 (stereo not given) | 4.11% | 
COc1ccc(OC)c(NC(=O)CN2CCCN(Cc3cc(C)ccc3C)S2(=O)=O)c1 | 6.44% | 
COc1ccccc1-c1ccnc2[nH]n(-c3ccccc3)c(=O)c12 | -9.07% | 
O=C(COc1ccc(-n2cnnn2)cc1)Nc1ccccc1Cl |  | 79.4 µM (active)
COc1ccc(CCNC(=O)CCCn2c(=O)c3ccccc3n(Cc3ccc(F)cc3Cl)c2=O)cc1OC | 4.28% | 
COc1ccc(OC)c2sc(N3CCN(C(=O)C4COc5ccccc5O4)CC3)nc12 (stereo not given) | 11.7% | 
O=C(NNc1c2ccccc2nc2ccccc12)c1cc2ccccc2cc1O |  | 39.8 µM (active)
COc1cc(C(CC(=O)NCCC(C)C)N2Cc3ccccc3C2=O)cc(OC)c1OC (stereo not given) | 5.25% | 
O=C(CN1C(=O)COc2ccccc21)Nc1ccc(F)cc1 | 25.2% | 
COc1ccccc1CNc1nccn(-c2ccc(F)cc2)c1=O | 23% | 
CCc1ccc(Nc2nn3c(=O)c4cc5c(cc4nc3s2)OCO5)cc1 | -22.5% | 
CCc1cc2c(cc3c(=O)n(CC(=O)N4CCN(c5cc(Cl)ccc5C)CC4)nc(CC)n32)s1 | 37.4% | 
COc1ccc(Cn2c(=O)n(-c3ccccc3C)c(=O)c3c4c(sc32)CN(C(C)=O)CC4)cc1 | 26.2% | 
O=C(COc1ccc([N+](=O)[O-])cc1)Nc1cccc(C(=O)Nc2ccccc2C(=O)O)c1 | 4.15% | 
CCc1c(C)sc(NC(=O)C2c3ccccc3Oc3ccccc32)c1C(=O)OC(C)C | -4.88% | 
CN(CC(=O)Nc1ccccc1F)S(=O)(=O)c1ccc2c(c1)c(=O)n(C)c(=O)n2C | -9.64% | 
